Rows were chosen to be rich in hits. Some 7.4% of all compounds tested hit in one or more screens of this group.
NPC1 promoter act = activators of NPC1 promoter | Huh7 NPC1 promoter luciferase reporter, 24 h | Potency, µM (highest dose often 9.22 µM), for inactives: top-dose activation, most hits filed as activators | 320,000 tested, 2.4% active | AID 485313; further: % of control where 0% means no effect; nearly all actives have a fitted effect of over 60% in size
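Quantitative HTS used a cell-based reporter: Huh7 cells stably bearing the NPC1 promoter upstream of luciferase were treated with compounds for 24 h, and promoter activation was read as luminescence.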
Rab9 promoter act = activates the Rab9 promoter; Huh7 Rab9 promoter-luciferase reporter, luminescence, 24 h; 320,000 tested, 2.8% active; AID 485297; Potency, µM (highest dose often 9.22 µM), without a hit: at the highest dose activation, negative = inhibition, usual class: activators; further: % of control where 0% means no effect; nearly all actives have a fitted effect of over 60% in size
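Rab9 promoter-driven luciferase in stably transfected Huh7 cells; 1500 cells/well rested 2 h, exposed to compound in DMSO for 24 h at 37 °C, 5% CO2. Luminescence read 10 min after adding luciferase reagent at ambient temperature.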
FLuc counter = inhibits or activates purified firefly luciferase, miR-21 counter-screen | P08659 | purified FLuc, Km substrates, luminescence inhibition | Potency, µM (series often up to 57.5 µM), for inactives: at the top dose activity change, negative = inhibition, actives largely listed as inhibitors | 360,000 tested, 6.9% active;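 further: plate controls were vehicle for no effect and reference inhibitor for full effect; nearly all actives have a fitted effect of over 55% in size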
Target sequence (P08659 whole entry, looked up): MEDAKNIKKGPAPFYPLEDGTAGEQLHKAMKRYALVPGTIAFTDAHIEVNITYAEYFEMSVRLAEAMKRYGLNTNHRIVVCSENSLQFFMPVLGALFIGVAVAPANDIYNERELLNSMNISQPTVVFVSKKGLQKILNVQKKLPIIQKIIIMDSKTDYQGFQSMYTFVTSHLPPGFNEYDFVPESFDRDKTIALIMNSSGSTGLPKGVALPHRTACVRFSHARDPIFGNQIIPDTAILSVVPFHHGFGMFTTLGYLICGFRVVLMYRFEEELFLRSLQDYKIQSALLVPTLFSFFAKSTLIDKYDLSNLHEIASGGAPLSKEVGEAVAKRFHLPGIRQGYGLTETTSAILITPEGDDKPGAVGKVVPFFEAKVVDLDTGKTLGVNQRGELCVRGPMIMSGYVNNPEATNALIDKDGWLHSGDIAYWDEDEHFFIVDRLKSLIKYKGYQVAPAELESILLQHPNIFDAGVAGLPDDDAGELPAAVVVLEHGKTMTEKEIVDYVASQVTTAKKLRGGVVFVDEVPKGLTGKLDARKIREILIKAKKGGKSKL
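Purified P. pyralis luciferase, 10 nM final, with Km-level 10 uM D-luciferin and 10 uM ATP in 50 mM Tris acetate pH 7.5, 10 mM Mg acetate, 0.01% Tween-20, 0.05% BSA; 6-point qHTS titration about 60 µM downward; luminescence read.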
KinaseGlo FLuc = blocks Kinase-Glo luciferase, a counter-screen artifact | Q27757 | Kinase-Glo luciferase, ATP luminescence, 8 min | Potency, µM (top dose mostly 38.3 µM), for the others: at the highest dose activity change, negative = inhibition, hits mostly inhibitors | 200,000 tested, 0.28% active | AID 1379; further: on the % scale 0 is the no-effect control and ±100 the full control effect; nearly all actives have a fitted effect of over 60% in size
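Compounds were added to a substrate mix at pH 7.2 (50 mM imidazole, 10 uM ATP, within the enzyme's linear range), followed by Kinase-Glo detection reagent; luminescence was measured after 8 minutes at ambient temperature.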
SMN2 splice enh = increases expression of the SMN2 splice variant; HEK293 SMN2-luciferase splicing reporter, luminescence, 30-36 h; Potency, µM (doses to about 46.1 µM), for the others: at the highest dose activity change, positive = activation, most hits filed as activators; 210,000 tested, 2.8% active; AID 1458; further: % of control where 0% means no effect; nearly all actives have a fitted effect of over 55% in size
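HEK293 cells carry an SMN2 […]–luciferase reporter in which exon 7 inclusion puts luciferase in frame. Cells were plated 10-12 h before compound addition, then incubated 30-36 h at 37C. ONE-Glo luminescence was read; sodium butyrate at 4.5 mM final served as control.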
ELG1 genotox = induces genotoxicity in HEK293T cells with luciferase-tagged ELG1; AID 504466; Potency, µM (doses to about 46 µM), without a hit: top-dose activity change, positive = activation, most hits filed as activators; 330,000 tested, 1.3% active; HEK293T ELG1-luciferase reporter, luminescence, 16 h; further: % of control where 0% means no effect; nearly all actives have a fitted effect of over 60% in size
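Genotoxicity was scored as increased ELG1-luciferase reporter signal, measured by ONE-Glo luminescence (30 min, room temperature). Compound or vehicle exposure of the HEK293T reporter cells lasted 16 hr at 37°C.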
Starred values were filed as active, the others as inactive; ? = inconclusive; nt = no result given; [ ] = dose if it differs, or a comment. The call rests on the fitted dose curve; in most records, active means well fitted curve in the direction sought with a large enough effect; inconclusive means small, poorly fitted or top-dose-only effect, or another doubt; inactive means no such curve, though single readings can be large; an effect the other way counts as inactive or inconclusive. Potency means the concentration at half of the fitted maximal effect.

SMILES	NPC1 promoter act	Rab9 promoter act	FLuc counter	KinaseGlo FLuc	SMN2 splice enh	ELG1 genotox
Cc1cc(N2CCCCC2)nc2ccc(NC(=O)/C=C/c3ccccc3Cl)cc12	nt	nt	-3%	nt	-4%	nt
CC(C)N(C(=O)[C@H]1C[C@H](CC(=O)NCC23CC4CC(CC(C4)C2)C3)C(=O)N2CCc3c([nH]c4cc(CCC(=O)N(C)C)ccc34)[C@]12C)C(C)C	nt	nt	nt	nt	nt	0%
CCOc1ccc2nc(SCC(=O)Nc3ccc4[nH]c(=O)[nH]c4c3)[nH]c2c1	7%	1%	13µM*	nt	nt	0%
N#C/C(=C\c1ccc(-c2ccccc2)o1)C(=O)Nn1cnnc1	-1%	-1%	19µM*	-2%	-2%	1%
Nc1nc2ccc(NC(=O)c3ccco3)cc2s1	?	?	15µM*	nt	nt	?
Nc1cc(N)cc(-c2nc3ccccc3[nH]2)c1	25%	25%	24µM*	-6%	?	?
O=C(Nc1ccc(N2CCOCC2)nc1)c1cccs1	?	2.5µM*	?	-3%	11µM*	16%
Cc1ccc(-n2nnc(-c3cc4ccccc4n3C)n2)cc1	2.8µM*	1.6µM*	0.85µM*	nt	nt	?
COc1ccc(-c2nc3ccccc3o2)cc1NC(=O)C(C)(C)Oc1ccc(Br)cc1	nt	nt	-5%	nt	-6%	nt
CCCOc1ccc(N2C(=O)CC(SCCN)C2=O)cc1 (configuration not stated)	4µM*	2.2µM*	12µM*	-8%	13µM*	?
COc1ccc(-c2cc3cc(OC)c(OC)cc3cn2)cc1	nt	nt	nt	nt	nt	13%
O=C(NC1CCCCCCC1)c1cc(F)c(F)cc1Cl	?	?	?	1%	?	?
C=CCn1cccc(/C=C/C(=O)c2ccc(C(C)(C)C)cc2)c1=S	-1%	-8%	13µM*	-2%	-104%	-19%
O=C(Nc1ccccc1)C1COc2ccccc2O1 (configuration not stated)	25%	10%	-15%	nt	nt	16%
COc1ccc(/C=C(\NC(=O)c2ccc(C)cc2)C(=O)N2CCCCC2)cc1	-4%	-1%	-1%	nt	nt	-5%
CC(=O)c1c(C)nc(-c2ccc(Cl)cc2)nc1N=CN(C)C	4µM*	2.8µM*	?	-2%	11µM*	9.2µM*
Cc1nn2c(N)c(-c3ccccc3)cnc2c1-c1ccccc1	2.2µM*	1.6µM*	0.95µM*	nt	nt	?
O=C(NNS(=O)(=O)c1ccccc1)C1CC(c2cccnc2)=NO1 (configuration not stated)	-1%	2%	0%	1%	4%	0%
CC(=O)Oc1ccc(C(=O)Nc2cccc(C(=O)c3cccc(NC(=O)c4ccc(OC(C)=O)cc4)c3)c2)cc1	-7%	-6%	-10%	0%	4%	-6%
CCOCC(=O)Nc1ccc2c(c1)OCCO2	?	3.2µM*	?	-7%	?	?
N/C(Cc1ccc(Cl)cc1Cl)=N\OC(=O)c1cccs1	4%	12%	-20%	5%	-11%	0%
O=C(Nc1ccc(-c2ccc([N+](=O)[O-])cc2)cc1)c1ccccc1F	14%	13%	0%	-1%	?	7%
Cc1cccn2c(=O)c3cc(C(=O)N4CCCC(C)C4)sc3nc12 (configuration not stated)	1%	11%	?	nt	nt	17%
CCc1ccc(-c2nc(-c3ccncc3)no2)cc1	0.35µM*	?	0.67µM*	8%	7.9µM*	0.73µM*
Clc1ccc(/C=C/c2nc3ccccc3[nH]2)c(Cl)c1	0.71µM*	0.4µM*	0.067µM*	7.1µM*	0.56µM*	?
SMILES	NPC1 promoter act	Rab9 promoter act	FLuc counter	KinaseGlo FLuc	SMN2 splice enh	ELG1 genotox
COc1ccc(OC(=O)c2c(C)nn(-c3ccccc3)c2C)cc1	?	?	15µM*	nt	nt	?
N#C/C(=C/c1ccc(-c2cc(C(=O)O)cc(C(=O)O)c2)o1)c1nc2ccccc2s1	-2%	-3%	2.1µM*	-4%	13%	-3%
Cc1c(CC(=O)O)c(=O)oc2cc3c(cc12)CCC(C)(C)O3	-6%	-2%	3%	nt	nt	-1%
CSc1nc(-c2ccc(Cl)cc2)c(C#N)c(=O)n1C	-8%	-7%	0%	2%	-24%	-2%
Cc1ccc(-c2nnc(-c3cc(C)on3)o2)cc1	0.79µM*	0.56µM*	1.5µM*	nt	nt	3.3µM*
Cc1cc(NC2CCCC2)n2nc(C)c(-c3ccccc3)c2n1	29%	?	19µM*	nt	nt	?
O=c1c2ccccc2nc(-c2ccco2)n1-c1nc2ccccc2s1	7%	5%	15µM*	2%	-14%	6%
CCOc1ccc(CCNC(=O)CCCn2c(=O)c3cccn3c3cccnc32)cc1OCC	-2%	-5%	4%	nt	nt	-3%
O=C(CSc1nc(-c2ccccc2)cs1)Nc1ccccc1[N+](=O)[O-]	-6%	-4%	-7%	-2%	-26%	-3%
O=C(NCc1ccco1)/C(=C\C=C\c1ccccc1)NC(=O)c1ccccc1Br	-1%	2%	27µM*	0%	-10%	-15%
Cc1cccc2sc(N(CCN(C)C)C(=O)C3CCN(S(=O)(=O)c4cccs4)CC3)nc12	-9%	0%	-2%	nt	nt	-1%
COc1ccc2oc(C(=O)NC(C)(C)C)c(C)c2c1	?	4µM*	15µM*	-3%	13µM*	?
O=C(COc1ncnc2cc(Cl)ccc12)c1ccc2c(c1)OCCO2	3.2µM*	0.63µM*	1.9µM*	nt	nt	?
CCn1c(SCc2nc3ccccc3s2)nnc1-c1cccs1	18%	?	15µM*	-5%	?	?
Cc1nnc(NC(=O)c2ccccc2NC(=O)c2ccccc2)s1	1%	-2%	8.5µM*	nt	nt	-4%
C(=Nc1ccc(N2CCOCC2)cc1)c1c[nH]c2ccccc12	5%	24%	?	nt	nt	10%
CCCOc1ccc(-c2nonc2NC(=O)c2ccco2)cc1OCCC	nt	nt	-4%	nt	-12%	nt
O=C(N/N=C/c1cc(Br)c(Br)o1)c1cccnc1	-8%	-6%	-12%	-2%	6%	6%
COc1cccc2sc3cc(C#Cc4ccccn4)ccc3c(=O)c12	nt	nt	nt	nt	nt	8%
COC(=O)Nc1nc2ccc(Br)cc2s1	28%	1.4µM*	-10%	-3%	26%	?
COc1ccc(-c2noc(CSCC(=O)Nc3cccc(C(F)(F)F)c3)n2)cc1OC	nt	nt	-7%	nt	nt	nt
COc1cc(-c2noc(-c3ccc(N4CCCCC4)c([N+](=O)[O-])c3)n2)cc(OC)c1OC	nt	nt	17µM*	nt	nt	nt
Nc1nc(-c2ccccc2)c(N=Nc2ccccc2Cl)s1	-2%	-2%	?	-3%	-16%	3%
CCOC(=O)C1CCN(C(=O)CCCOc2ccccc2)CC1	?	?	9.5µM*	-6%	30%	?

Compound activity deposited in PubChem BioAssay by National Center for Advancing Translational Sciences (NCATS).
